Compounds without any hit were thinned out: in the full panel of roughly 83,000, 20% have a hit.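 The endpoint reported here, percent growth, reads 100 for growth as untreated, 0 for no net growth and -100 for all cells dead.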 A number with no mark means an inactive call. The source made the active and inactive calls. Rule for the calls: active = growth percent below 10; inactive = the rest.
Assays:
Test in all cases: NCI-60 one-dose screen, 48 h (100 = growth as untreated, 0 = no growth, -100 = all killed)
Details in all cases: 10 µM unless noted
NCI-H226 lung = system: NCI-H226 lung
NCI-H322M lung = system: NCI-H322M lung
HOP-62 NSCLC = system: HOP-62 NSCLC
NCI-H460 lung = system: NCI-H460 lung
HOP-92 NSCLC = system: HOP-92 NSCLC
NCI-H522 lung = system: NCI-H522 lung
A549/ATCC NSCLC = system: A549/ATCC NSCLC
786-0 renal = system: 786-0 renal
COLO 205 colon = system: COLO 205 colon

Compound	growth (NCI-H226 lung)	growth (NCI-H322M lung) [%]	growth (HOP-62 NSCLC)	growth (NCI-H460 lung)	growth (HOP-92 NSCLC)	growth (NCI-H522 lung)	growth (A549/ATCC NSCLC)	growth (786-0 renal)	growth (COLO 205 colon)
CCCCCOC(=O)c1ccccc1O	97.8%	101	85.4%	108%	88%	87.4%	96.2%	94.4%	120%
CNC(=O)c1cc(Oc2ccc3c(c2)sc2nc(-c4ccc(NC(C)=O)cc4)cn23)ccn1	72.3%	69.6	41.5%	49.8%	35.3%	28.4%	59.6%	33.8%	47%
C/C(=N/Nc1nc2ccccc2n1C)c1ccccn1	-12.1% (active)	14.7	-7.45% (active)	-23.3% (active)	15.9%	-4.8% (active)	4.01% (active)	9.02% (active)	-4.66% (active)
COc1ccc(-c2cc(-c3nnc(SCC(=O)Nc4ccc(/C(C)=N\O)cc4)n3-c3ccccc3)c3cc(OC)ccc3n2)cc1	86.1%	79	79.4%	83.9%	78.4%	35.1%	51.2%	83.5%	93.6%
CCOC(=O)c1c(C)nc2c(c1N)/C(=C/c1ccccn1)C(=O)N2Cc1ccccc1	44.4%	62.7	-8.66% (active)	–	30.5%	0.177% (active)	44.6%	-64.8% (active)	-42.7% (active)
C=C1C(=O)O[C@H]2[C@H]1CC/C(C=Nc1c(N)cc(F)cc1Br)=C\CC[C@@]1(C)O[C@@H]21	82.9%	97.7	89.2%	96.3%	97.3%	53.8%	78.8%	43.8%	38.8%
C=C1C(=O)O[C@H]2[C@H]1CC/C(COC(=O)NCc1nc3ccccc3[nH]1)=C\CC[C@@]1(C)O[C@@H]21	88.4%	112	95%	102%	136%	-43.9% (active)	94.6%	101%	18.8%
C=CCn1c(SCC(=O)Nc2ccc(C(=O)/C=C/c3ccc(Cl)cc3)cc2)nnc1-c1cc(OC)c(OC)c(OC)c1	79.6%	101	98.3%	99.6%	89.2%	76.3%	85.6%	81%	110%
CC(C)(C)CC(C)(C)Cc1ccc(OCCOCC[N+](C)(C)Cc2ccccc2)cc1	38.1%	70.6	66.1%	13.7%	-7.72% (active)	9.27% (active)	71.8%	44.5%	-72.3% (active)
